“And” between values parts separate entries of the source, which are not always exact repeats. Identical values can stand only once. Compounds without any hit were thinned out: in the full panel of roughly 83,000, 20% have a hit.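 96-well plates, one dose, 48 hours. Percent growth reported; active if below 10.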 The source made the active and inactive calls.
Legend:
Assay in all cases: NCI-60 one-dose screen, 48 h (100 = growth as untreated, 0 = no growth, -100 = all killed)
Settings in all cases: 10 µM unless noted
SK-MEL-2 melanoma = tested on: SK-MEL-2 melanoma
EKVX NSCLC = tested on: EKVX NSCLC
SN12C renal = tested on: SN12C renal
UO-31 renal = tested on: UO-31 renal
TK-10 renal = tested on: TK-10 renal
ACHN renal = tested on: ACHN renal
CAKI-1 renal = tested on: CAKI-1 renal
A498 renal = tested on: A498 renal
CCRF-CEM leukemia = tested on: CCRF-CEM leukemia
MOLT-4 leukemia = tested on: MOLT-4 leukemia

Row | SMILES | growth (SK-MEL-2 melanoma) | growth (EKVX NSCLC) | growth (SN12C renal) | growth (UO-31 renal) | growth (TK-10 renal) | growth (ACHN renal) | growth (CAKI-1 renal) | growth (A498 renal) | growth (CCRF-CEM leukemia) | growth (MOLT-4 leukemia)
1 | N#Cc1cc(-c2ccnc(Nc3ccc(NC(=O)CCl)cc3)n2)ccc1N1CCCC1 | -39.9% (active) | 12% (inactive) | -39.4% (active) | -71.9% (active) | 9.16% (active) | -24.6% (active) | -40.4% (active) | 16.1% (inactive) | 0.0905% (active) | -7.09% (active)
2 | COC(=O)N/N=C/c1c[n+]([O-])c2ccccc2[n+]1[O-] | 112% (inactive) | 100% (inactive) | 99.6% (inactive) | 86.6% (inactive) | 119% (inactive) | 100% (inactive) | 89.1% (inactive) | 98% (inactive) | 94% (inactive) | 104% (inactive)
3 | CCCCCO/N=C\c1c2c(O)c3c(O)c(C)c4c(c3c1O)C(=O)C(C)(O/C=C\C(OC)C(C)C(OC(C)=O)C(C)C(O)C(C)C(O)C(C)/C=C\C=C(\C)C(=O)N2)O4 (stereo not given) | -37.7% (active) | 27.3% (inactive) | 27.6% (inactive) | 17.8% (inactive) | 38% (inactive) | 29.6% (inactive) | 14.9% (inactive) | 62.9% (inactive) | 18.6% (inactive) | 14.4% (inactive)
4 | COc1ccc(/C(C)=C(\c2ccc(OCCN3CCOCC3)cc2)c2ccc(OC(=O)C3CCCCC3)cc2)cc1 | 104% (inactive) | 107% (inactive) | 113% (inactive) | 101% (inactive) | 104% (inactive) | 98% (inactive) | 101% (inactive) | 110% (inactive) | 111% (inactive) | 117% (inactive)
5 | CN(Cc1ccccc1)c1nc(Cl)c(C2CC(c3ccc4c(c3)OCO4)=NN2c2cc(Cl)cc(Cl)c2)s1 (stereo not given) | 101% (inactive) | 95.1% (inactive) | 99.1% (inactive) | 87.5% (inactive) | 119% (inactive) | 97% (inactive) | 84.3% (inactive) | 115% (inactive) | 97.1% (inactive) | 107% (inactive)
6 | COc1ccc(/C=C2/C(=O)N=C3N2NC(c2ccccc2)=CN3c2ccccc2)cc1 | 106% (inactive) | 103% (inactive) | 96% (inactive) | 77.4% (inactive) | 124% (inactive) | 96.2% (inactive) | 88.4% (inactive) | 107% (inactive) | 101% (inactive) | 106% (inactive)
7 | O=c1c2c([nH]c3ccccc13)CCCC2 | 103% (inactive) and -12% (active) | 103% (inactive) | 95.8% (inactive) and 56.5% (inactive) | 87.6% (inactive) and 50.4% (inactive) | 104% (inactive) and 62.2% (inactive) | 96.5% (inactive) and 57.9% (inactive) | 98.6% (inactive) and 54.6% (inactive) | 102% (inactive) and 49.1% (inactive) | -32.1% (active) and 37.1% (inactive) | 83.4% (inactive) and 34.7% (inactive)
8 | CCCCCCCCCCCCCCCCCCOc1cccc(CC(=O)OCC[N+](CC)(CC)CC)c1 | 84% (inactive) | 77.7% (inactive) | 42.8% (inactive) | 86.4% (inactive) | 67.5% (inactive) | 90% (inactive) | 62.7% (inactive) | 89.3% (inactive) | 32.5% (inactive) | 72% (inactive)
9 | O=[N+]([O-])c1ccc(S(=O)Cc2ccccc2)c([N+](=O)[O-])c1 (stereo not given) | 82.9% (inactive) and 87.7% (inactive) | 90.4% (inactive) | 62.5% (inactive) and 87.4% (inactive) | -24.9% (active) and -40.3% (active) | 32.5% (inactive) and -27.2% (active) | -58.6% (active) and -91.6% (active) | 35.8% (inactive) and -14.6% (active) | 98% (inactive) and 85.1% (inactive) | -15% (active) and 0.711% (active) | 81.6% (inactive) and 1.31% (active)
10 | CCCCSc1ccc2nc(-c3ccc(OCCCN=C(N)N)cc3)cn2c1 | 48.4% (inactive) | 95.6% (inactive) | 88.3% (inactive) | 76.6% (inactive) | 110% (inactive) | 89.2% (inactive) | 62.3% (inactive) | 89.4% (inactive) | 53.4% (inactive) | 53.1% (inactive)
11 | CC1(C)C(N)=Nc2cc(OCCCCN3Cc4ccccc4C3)c(OCC3CC3)cc21 | 110% (inactive) | 78.6% (inactive) | 81.9% (inactive) | 60.5% (inactive) | 86.9% (inactive) | 87.8% (inactive) | 56.3% (inactive) | 109% (inactive) | 99.4% (inactive) | 101% (inactive)
12 | C[C@@H]1O[C@@H](O[C@H]2[C@@H](OC(=O)[C@]34CCC(C)(C)C[C@H]3C3=CC[C@@H]5[C@@]6(C)C[C@H](O)[C@H](O[C@@H]7O[C@H](CO)[C@@H](O)[C@H](O)[C@H]7O)[C@@](C)(CO)[C@@H]6CC[C@@]5(C)[C@]3(C)C[C@H]4O)OC[C@@H](O)[C@@H]2O)[C@H](O)[C@H](O[C@@H]2OC[C@@H](O)[C@H](O[C@@H]3OC[C@](O)(CO)[C@H]3O[C@@H]3OC[C@@H](O)[C@H](O)[C@H]3O)[C@H]2O)[C@H]1O[C@@H]1OC[C@](O)(CO)[C@H]1O | 17.5% (inactive) | 39.7% (inactive) | 25.5% (inactive) | 28.6% (inactive) | 74.2% (inactive) | 78% (inactive) | 71.8% (inactive) | 5.96% (active) | 86% (inactive) | 86.6% (inactive)
13 | Nc1n[nH]c2cccc(C#Cc3cccc(C(=O)Nc4ccc(CN5CCOCC5)c(C(F)(F)F)c4)c3)c12 | 23.3% (inactive) | 63.4% (inactive) | 54.8% (inactive) | 22.3% (inactive) | 76.2% (inactive) | 24.8% (inactive) | 73.4% (inactive) | 67.5% (inactive) | 20.7% (inactive) | 16.9% (inactive)
14 | COC(=O)[C@H]1Cc2c([nH]c3ccccc23)[C@@H](c2cccs2)N1 | 97.2% (inactive) | 96.3% (inactive) | 102% (inactive) | 93% (inactive) | 86.7% (inactive) | 111% (inactive) | 89.8% (inactive) | 93.2% (inactive) | 101% (inactive) | 103% (inactive)
15 | CCCN1C(=O)/C(=c2\sc3n(c2=O)NC2C(N=3)N(CC)C(=O)N2CC)c2ccccc21 (stereo not given) | 68.6% (inactive) | 55.7% (inactive) | 38.1% (inactive) | 46.7% (inactive) | 86% (inactive) | 47.5% (inactive) | 40.7% (inactive) | 29% (inactive) | 25.1% (inactive) | 38% (inactive)
16 | OCCN1CCN(c2cc(-c3cccc(OC(F)(F)F)c3)nc3ccc(N4CCCC4)cc23)CC1 | 93.3% (inactive) | 75.9% (inactive) | 59.5% (inactive) | 37.1% (inactive) | 69.3% (inactive) | 44.7% (inactive) | 40.5% (inactive) | 68.3% (inactive) | 40% (inactive) | 11.2% (inactive)
17 | COc1ccc(-c2cc(-c3cccnc3)nc3sc4c(Cl)nnnc4c23)cc1OC | 98.3% (inactive) | 111% (inactive) | 92.9% (inactive) | 76.3% (inactive) | 129% (inactive) | 87.4% (inactive) | 101% (inactive) | 88.1% (inactive) | 33.6% (inactive) | 49.1% (inactive)
18 | O=C1C(N2CCOCC2)=C(I)C(=O)c2ncccc21 | 91.1% (inactive) | 89.3% (inactive) | 60.6% (inactive) | 54.3% (inactive) | 111% (inactive) | 58.7% (inactive) | 76.1% (inactive) | 102% (inactive) | 62.4% (inactive) | 50.5% (inactive)
19 | COc1nc(=O)n(C2C=CC(=O)O2)cc1F (stereo not given) | 106% (inactive) | 78.4% (inactive) | 94.8% (inactive) | 56.3% (inactive) | 61.3% (inactive) | 31.7% (inactive) | 40.1% (inactive) | 97.9% (inactive) | 48.7% (inactive) | 33.5% (inactive)
20 | COc1ccc(/C(C)=C(\c2ccc(OCCN3CCCCCC3)cc2)c2ccc(OC(=O)C3CCCCC3)cc2)cc1 | -78.3% (active) | -25.3% (active) | -87.2% (active) | -96.9% (active) | -79.2% (active) | -88.5% (active) | -34.4% (active) | -3.54% (active) | -31.5% (active) | -13.7% (active)
